Sampled rows, rich in hits. Any-hit rate of the full collection: about 19%.
TDP1 inh: blocks human tyrosyl-DNA phosphodiesterase 1. recombinant TDP1, AlphaScreen DNA substrate cleavage. Potency, µM (series often up to 130 µM), for inactives: at the top dose activity change, negative = inhibition, usual class: inhibitors. 350,000 tested, 0.28% active; note: nearly all actives have a fitted effect of over 40% in size
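Compounds were preincubated with Tdp1 (1 nM final) for 15 min at room temperature before substrate (15 nM final) started a 5 min reaction; beads (10 ug/ml final) were then added for 10 min before AlphaScreen detection.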
RORg inh: ROR gamma (mouse) transcription inhibition | P51450 | Drosophila S2 Gal4-RORgamma UAS-luciferase reporter, 20 h | Potency, µM (series often up to 53.6 µM), without a hit: at the highest dose activity change, negative = inhibition, actives largely listed as inhibitors | 310,000 tested, 5.4% active | AID 2551; note: nearly all actives have a fitted effect of over 60% in size
Target sequence (P51450 whole entry, looked up, the tested form may be a part): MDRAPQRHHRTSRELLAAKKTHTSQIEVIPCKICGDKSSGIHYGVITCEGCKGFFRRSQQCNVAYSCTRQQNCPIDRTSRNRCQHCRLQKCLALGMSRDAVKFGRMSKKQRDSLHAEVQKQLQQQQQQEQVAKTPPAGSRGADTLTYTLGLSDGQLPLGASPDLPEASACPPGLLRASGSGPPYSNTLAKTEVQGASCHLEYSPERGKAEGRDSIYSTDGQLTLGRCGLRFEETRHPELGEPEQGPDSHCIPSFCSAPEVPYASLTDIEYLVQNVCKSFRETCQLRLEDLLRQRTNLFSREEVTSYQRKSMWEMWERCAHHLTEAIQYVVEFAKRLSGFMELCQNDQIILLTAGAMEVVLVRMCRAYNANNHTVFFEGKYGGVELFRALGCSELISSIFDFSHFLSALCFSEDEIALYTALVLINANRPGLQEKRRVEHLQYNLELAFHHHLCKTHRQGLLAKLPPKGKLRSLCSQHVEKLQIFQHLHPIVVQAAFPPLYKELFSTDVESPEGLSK
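Using a luciferase readout, inhibitors were identified by reduced reporter activity in Drosophila cells coexpressing a copper-inducible Gal4–ROR gamma fusion and UAS-driven Photinus luciferase, incubated 20 hr after 700 uM copper sulfate.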
DT40 TDP1 no CPT: qHTS for Inhibitors of human tyrosyl-DNA phosphodiesterase 1 (TDP1): qHTS in cells in absence of CPT. DT40 Tdp1-/- hTDP1 cells, no CPT, ATP luminescence, 48 h. Potency, µM (doses to about 46.2 µM), inactives show at the top dose activity change, negative = growth inhibition, usual class: inhibitors. 420,000 tested, 15% active; note: nearly all actives have a fitted effect of over 55% in size
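Readout: luminescence from CellTiter-Glo after 30 min in the dark at RT. Cells: DT40 Tdp1-/- with stable hTDP1, 400/well. Exposure: compounds alone, ≥48 hr, 37 °C.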
VP16 counter: Gal4-VP16 reporter inhibition counter-screen; 310,000 tested, 3.5% active; AID 2546; Drosophila S2 Gal4-VP16 UAS-luciferase, luminescence, 20 h; Potency, µM (titrated, usually from 53.6 µM), for inactives: at the top dose activity, negative = inhibition, usual class: inhibitors;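 note: Gal4-VP16 expression switched on by copper sulfate through the metallothionein promoter; nearly all actives have a fitted effect of over 50% in size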
TDP1 cell CPT: DT40-hTDP1 cell growth loss with CPT | chicken DT40 Tdp1-/-;hTDP1 cells + 20 nM CPT, ATP luminescence, 48 h | Potency, µM (series often up to 46.2 µM), for the others: at the highest dose activity change, negative = growth inhibition, hits mostly inhibitors | 420,000 tested, 12% active | AID 686979; note: nearly all actives have a fitted effect of over 55% in size
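Chicken DT40 Tdp1-/- cells complemented with human TDP1, 400 cells/well, exposed to compounds plus 20 nM camptothecin for at least 48 h at 37 C; viability read as ATP content by CellTiter-Glo luminescence.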
Numbers without * were called inactive; ? = inconclusive; . = no result shown; ! = not active in a repeat; [ ] = remark or other dose. Calls come from the whole dose curve; as a rule, active = well fitted curve in the direction sought with a large enough effect; inconclusive = small, poorly fitted or top-dose-only effect, or another doubt; inactive = no such curve, though single readings can be large; an effect the other way counts as inactive or inconclusive. % is set by controls: 0 for no effect and ±100 for the full control effect; potency is the fitted concentration of half-maximal effect.

SMILES | TDP1 inh | RORg inh | DT40 TDP1 no CPT | VP16 counter | TDP1 cell CPT
CC1CC(=O)Nc2ccccc2N1C(=O)CSc1ccc2ccccc2n1 (stereo not given) | 0.1% | . | ? | . | 16.4µM*
COc1ccc([C@H]2C[C@@H](O)[C@H](n3cc(C4CC4)nn3)CN2CC2CCCCC2)cc1 | . | . | -28.8% | . | -18.0%
Cc1cc(N2CCN(C)CC2)nc2ccc(NC(=O)c3ccccc3F)cc12 | 4.9% | 11.9% | ? | 15.6% | 18.4µM*!
CCC(C)[C@H](NC(=O)N1CCC(Cc2ccccc2)CC1)C(=O)O (stereo not given in full) | . | -0.4% | 3.5% | 5.1% | -2.9%
CC(=O)c1ccc(NC(=O)C2CCCN(S(=O)(=O)c3ccc4c(c3)CCCN4C(C)=O)C2)cc1 (stereo not given) | 3.3% | . | ? | . | ?
CCC1CCc2sc(C(=O)NCC3CCCO3)cc2C1 (stereo not given) | 0.4% | . | 18.4µM* | . | ?
O=C(NCc1ccccc1)C1c2ccccc2OCC(=O)N1Cc1ccccc1 (stereo not given) | . | . | 11.6µM* | . | ?
S=C(NCc1ccc(Cl)c(Cl)c1)Nc1ccc2c(c1)OCO2 | 5.3% | 11.2µM* | -24.6% | ? | 0.6%
O=C(Cn1cncn1)N/N=C/c1ccncc1 | . | -1.6% | -4.9% | 3.0% | -0.6%
Cc1cccc(C2c3[nH]c4ccccc4c3CCN2Cc2ccc(C)s2)n1 (stereo not given) | . | -18.7% | -27.9% | 12.3% | -8.6%
CCOC(=O)C(Oc1ccc(=O)[nH]n1)C(C)=O (stereo not given) | -2.9% | -2.0% | -6.3% | -11.4% | -4.9%
CCCNC(=O)COC(=O)c1cccnc1Nc1ccccc1F | 8.1% | 21.3% | 16.4µM* | ? | -27.5%
O=C(CC1C(=O)N(c2ccccc2)C(=O)N1CCc1cccs1)Nc1ccc(Cl)cc1 (stereo not given) | 6.4% | . | ? | . | 20.6µM*
COC(=O)[C@]1(C)CCC[C@@]2(C)C3CC[C@@]4(C)C[C@]3(CCC21)CC(=O)N4C (stereo not given in full) | 2.1% | . | ? | . | ?
O=[N+]([O-])c1ccc(-c2ccc(/C=N/c3c(-c4ccco4)nc4ccccn34)o2)cc1 | 9.2% | -1.3% | 7.31µM* | 9.1% | 20.6µM*
COc1cccc(-c2nc(NC3CC3)c3ccccc3n2)c1 | . | 3.6% | 20.6µM* | 7.3% | 16.4µM*
COc1cccc(CNC(=O)C2CCCN2S(=O)(=O)c2ccc3c(c2)C(C)(C)C(=O)N3C)c1 (stereo not given) | . | -27.1% | -17.2% | -10.8% | -14.8%
CCN(c1ccccc1)S(=O)(=O)c1ccc(Oc2ccc(-n3ccnc3)cc2)nc1 | -8.8% | 17.9% | 8.2µM* | -9.9% | 5.17µM*
COc1ccc(S(=O)(=O)N2CCC(c3nc4ccccc4[nH]3)CC2)cc1 | 3.1% | 0.0% | 10.3µM* | -8.3% | ?
CN(Cc1ccccc1)C(=O)CSc1nc2c(c(C(F)(F)F)n1)CCc1ccccc1-2 | . | . | ? | . | 29.1µM*
Oc1ccccc1/C=N/Nc1nn[nH]n1 | 6.8% | ? | -7.0% | -1.1% | -7.6%
CCCN(CCC)C(=O)Cn1c(=O)n(-c2cccc(C(F)(F)F)c2)c(=O)c2c(C)c(C)sc21 | 6.4% | . | 20.6µM* | . | 23.1µM*
Fc1cccc(Cl)c1CNc1ccc(N2CCCC2)cc1 | 8.6% | -32.9% | 9.2µM* | 5.5% | 2.31µM*
COc1ccc2cc3c(N)nn(C(=O)Cc4ccccc4OC)c3nc2c1 | 5.2% | 43.6% | 9.2µM* | 10.2% | 9.2µM*
CCC(=O)Nc1nonc1-c1nc2ccccc2n1CCC(C)C | -2.8% | -35.8% | 9.2µM* | -16.3% | ?
SMILES | TDP1 inh | RORg inh | DT40 TDP1 no CPT | VP16 counter | TDP1 cell CPT
COc1ccc(N2C(=O)C3C(C2=O)C3(c2ccccc2)c2ccccc2)cc1 (stereo not given) | 2.7% | -2.5% | ? | -7.4% | ?
CC(=O)Nc1ccc(N/C=C/C(=O)c2ccc(Cl)cc2)cc1 | 31.6µM* | 18.9% | 7.1% | -14.9% | 4.7%
O=C(Nc1ccc(N2CCCC2)cc1)c1cc(Cl)ccc1Cl | . | -16.2%[1.91 µM] | 23.1µM* | 4.0% | 23.1µM*
Cc1cc(C(c2nnnn2Cc2ccccc2)N2CCOCC2)c(C)n1-c1ccc2c(c1)OCO2 (stereo not given) | 7.3% | -43.1% | 16.4µM* | 3.7% | ?
CC1CN(C(=O)COC(=O)c2ccc(NC(=O)CC#N)cc2)CC(C)O1 (stereo not given) | -7.5% | 9.0% | 0.8% | 0.6% | 3.3%
CCCCn1c(NC(=O)c2ccccc2Cl)c(C#N)c2nc3ccccc3nc21 | -7.8% | 13.1% | 25.9µM* | ? | 23.1µM*
CCOC(=O)c1c(NC(=O)c2ccco2)n(C2CCCCC2)c2nc3ccccc3nc12 | 3.8% | ? | 8.2µM* | ? | 7.31µM*
Cc1ccc(NC(=O)COC(=O)CSC(=S)N2CCOCC2)cc1C | 1.8% | 29.0% | -5.8% | 3.8% | 8.6%
CCOC(=O)N1CCN(C(=O)C2CCN(S(=O)(=O)c3ccc(F)cc3)CC2)CC1 | 2.5% | 12.1% | -12.5% | 3.6% | -16.8%
Cc1nc(SCC(=O)NCC2CCCO2)c2c(C)c(C)sc2n1 (stereo not given) | -5.6% | . | -0.5% | . | 5.7%
O=C(/C=C/c1ccccc1)c1ccc(O)cc1O | 17.5%[56.1 µM] | 2.82µM* | 16.4µM* | ? | ?
CCCCCCN1C[C@H](n2cc(C3CC3)nn2)[C@@H](O)C[C@@H]1c1ccc(OC)cc1 | . | . | 20.6µM* | . | ?
CC(C)Cn1c(N)c(C(=O)CSc2ccc3c(c2)OCCO3)c(=O)n(C)c1=O | 3.9% | ? | 3.66µM* | 11.2µM* | 4.11µM*
CCOC(=O)C(C)(C)N(Cc1ccc(Cl)cc1)S(=O)(=O)c1ccc(Cl)c([N+](=O)[O-])c1 | 7.9% | 14.1% | . | ? | .
CCCc1nc2ccc(NC(=O)c3cccs3)cc2c(=O)n1Cc1ccccc1Cl | 0.0% | 15.3% | 16.4µM* | -15.3% | ?
N#Cc1c(NC(=O)c2ccccc2)sc2c1CCCCC2 | -7.5% | ? | ? | ? | 2.6%
Cc1ccc(C(=O)Nc2nc3c(s2)CCCC3)o1 | 2.3% | ? | ? | ? | 23.1µM*
Nc1nc(SCC(=O)Nc2cc(C(F)(F)F)ccc2N2CCOCC2)n[nH]1 | -5.9% | 0.6% | -2.2% | 1.5% | 5.1%
CCOC(=O)C1(C)CCCCCN1C(=O)c1ccc(OC)cc1 (stereo not given) | . | . | ? | . | 16.4µM*
Cc1cc(N2CCC(C(=O)NCC3CC3)CC2)nc(-c2ccccc2)n1 | 1.0% | 0.0% | ? | 8.2% | -20.2%
N#Cc1ccccc1NC(=S)Nc1ccc(F)cc1 | 2.5% | 17.8µM* | -22.2% | 20µM* | -13.1%
COc1cc(F)ccc1-c1cc(C(=O)NCc2ccc(F)cc2)[nH]n1 | . | . | -25.4% | . | ?
Cc1ccc(-c2nnc(CCC(=O)N(C)Cc3nccs3)o2)s1 | 2.8% | -8.0% | 20.6µM* | 0.3% | 3.6%

Bioassay records: PubChem, National Center for Advancing Translational Sciences (NCATS)
